A selection: hits, their analogues and other compounds. The true share with any hit is near 2.4%.
Pol iota inh – blocks human DNA polymerase iota activity; AID 588590; actives 1% (n = 390,000); Pol iota fluorescent replication assay, 10 min; Q9UNA4; Potency, µM (series often up to 115 µM), for inactives: top-dose activity, negative = inhibition, actives largely listed as inhibitors
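Pol iota at 10 nM preincubated 15 min with compounds at room temperature; reaction started with fluorescent substrate, 50 nM final. Fluorescence read kinetically at 0 and 10 min; buffer-only wells as negative control.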
Pol eta inh-1 – inhibitors of human DNA polymerase eta. Q9Y253. recombinant Pol eta, fluorescent DNA replication assay. Potency, µM (top dose mostly 114 µM), for inactives: at the highest dose activity change, negative = inhibition, actives largely listed as inhibitors. actives 1.2% (n = 390,000). AID 588591; also: % is scaled to controls: 0 for no effect and ±100 for the full control effect
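Pol eta at 10 nM preincubated with compounds 15 min at room temperature; reaction started with fluorescent substrate (50 nM final) and read kinetically at 0 and 10 min.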
FEN1 inh – human FEN1 inhibition. P39748. Recombinant FEN1 flap cleavage, fluorescence, 15 min. Potency, µM (top dose mostly 114 µM), inactives show at the highest dose activity change, negative = inhibition, most hits filed as inhibitors. actives 0.35% (n = 390,000). AID 588795; also: % is scaled to controls: 0 for no effect and ±100 for the full control effect; nearly all actives have a fitted effect of over 65% in size
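Compounds are tested as a concentration series against 10 nM FEN1; after a 15 min room-temperature preincubation, 50 nM substrate starts cleavage, with plate reads at 0 and 15 min. Normalized responses are fitted by a Hill equation.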
TDP1 inh – blocks human tyrosyl-DNA phosphodiesterase 1. Q9NUW8. actives 0.28% (n = 350,000). Potency, µM (doses to about 130 µM), without a hit: at the highest dose activity change, negative = inhibition, hits mostly inhibitors. recombinant TDP1, AlphaScreen DNA substrate cleavage; also: % is scaled to controls: 0 for no effect and ±100 for the full control effect; nearly all actives have a fitted effect of over 40% in size
Target sequence (Q9NUW8 whole entry, looked up): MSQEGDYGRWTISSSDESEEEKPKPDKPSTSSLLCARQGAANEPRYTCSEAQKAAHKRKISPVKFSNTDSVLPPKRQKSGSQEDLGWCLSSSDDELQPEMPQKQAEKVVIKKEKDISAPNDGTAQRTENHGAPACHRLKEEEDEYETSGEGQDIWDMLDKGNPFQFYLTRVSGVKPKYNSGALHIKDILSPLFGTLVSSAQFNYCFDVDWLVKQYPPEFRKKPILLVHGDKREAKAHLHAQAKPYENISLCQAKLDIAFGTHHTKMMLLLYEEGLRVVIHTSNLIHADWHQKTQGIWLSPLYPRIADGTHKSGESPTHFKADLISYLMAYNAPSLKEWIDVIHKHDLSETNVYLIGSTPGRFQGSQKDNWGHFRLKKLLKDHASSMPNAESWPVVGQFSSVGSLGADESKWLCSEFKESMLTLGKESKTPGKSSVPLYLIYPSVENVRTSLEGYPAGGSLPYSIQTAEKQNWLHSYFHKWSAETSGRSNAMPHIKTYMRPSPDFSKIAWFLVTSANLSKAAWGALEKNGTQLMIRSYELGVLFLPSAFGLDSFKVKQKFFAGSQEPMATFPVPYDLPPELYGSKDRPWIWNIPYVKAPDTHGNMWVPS
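E. coli-derived human Tdp1, 1 nM final. Cpd preinc 15 min RT; substrate 15 nM final, 5 min RT; AS bead mix 10 ug/ml final, 10 min RT. Signal loss = tyrosine-FITC cleavage. No-enzyme wells = max signal.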
Pol kappa inh-1 – inhibitors of human DNA polymerase kappa; Potency, µM (titrated, usually from 107 µM), for the others: at the highest dose activity, negative = inhibition, hits mostly inhibitors; actives 0.53% (n = 400,000); purified Pol kappa, fluorescent DNA synthesis assay, 10 min; also: % is scaled to controls: 0 for no effect and ±100 for the full control effect
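Activity was followed as the change in fluorescence between reads at 0 and 10 min after starting the reaction with 50 nM substrate. Beforehand, 10 nM polymerase had been preincubated with compound for 15 min at room temperature.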
Pol beta inh – DNA polymerase beta (human) inhibition; AID 485314; Pol beta primer extension/strand displacement, fluorescence kinetic; P06746; actives 1.3% (n = 340,000); Potency, µM (doses to about 114 µM), inactives show at the top dose activity change, negative = inhibition, most hits filed as inhibitors; also: % is scaled to controls: 0 for no effect and ±100 for the full control effect
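Pol beta (10 nM) and compounds were preincubated 15 min at room temperature, then 50 nM substrate (final) started primer extension/strand displacement. Reads were taken at 0 and 10 min; concentration-response data were fitted to a four-parameter Hill equation.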
Pol kappa inh-2 – Pol kappa (human) inhibition, cherry-pick confirmation | shares compounds with Pol eta inh-1 | purified Pol-kappa, fluorescent strand-displacement substrate | Potency, µM, usual class: inhibitors | actives 76% (n = 920)
Pol eta inh-2 – confirmation of human DNA polymerase eta inhibitors. shares compounds with Pol eta inh-1. Potency, µM, usual class: inhibitors. AID 720502. Pol eta primer extension, TAMRA/BHQ fluorescence, 10 min. actives 64% (n = 2,600)
Numbers without * were called inactive; ? = inconclusive; nt = no result given; [ ] = dose if it differs, or a comment. Calls follow the shape of the dose curve; as a rule, active = well fitted curve in the direction sought with a large enough effect; inconclusive = small, poorly fitted or top-dose-only effect, or another doubt; inactive = no such curve, though single readings can be large; an effect the other way counts as inactive or inconclusive. Potency is read from the fitted curve at half-maximal effect.

SMILES | Pol iota inh | Pol eta inh-1 | FEN1 inh | TDP1 inh | Pol kappa inh-1 | Pol beta inh | Pol kappa inh-2 | Pol eta inh-2
Cc1ccc(-c2ccc(CCC(=O)O)n2Cc2ccco2)cc1 | ? | 22µM* | -10% | 4% | -28% | ? | nt | ?
CNS(=O)(=O)c1cc(N)ccc1C | 0% | -6% | -3% | -3% | -5% | 38% | nt | nt
O=C1/C(=C/c2ccncc2)CCC/C1=C\c1ccncc1 | 10µM* | 45µM* | -8% | 6% | -18% | -2% | nt | ?
COc1cc(/C=C2\C(=O)N(c3cccc(C(=O)O)c3)N=C2C)ccc1OCc1ccccc1 | nt | 32µM* | nt | nt | nt | nt | nt | ?
O=C(NCC1CCCO1)c1cc(-c2ccncc2)nc2ccccc12 (stereo not given) | 7% | -10% | 2% | 6% | -14% | nt | nt | nt
COc1cccc(CNC(=O)c2cc3c(=O)oc4ccc(C)cc4c3s2)c1 | 39% | -30% | -7% | 6% | -12% | 0% | nt | nt
Cc1c(Cn2cnc3c(cnn3C(C)(C)C)c2=O)cccc1C(F)(F)F | -2% | nt | 5% | nt | 9% | nt | nt | nt
CCCSC1=N/C(=C\c2ccc([N+](=O)[O-])o2)C(=O)S1 | ? | ? | 35µM* | ? | 20µM* | 2.8µM* | nt | 76*
Nc1c(C(=O)Nc2cccc(C(=O)O)c2)sc2nc3c(cc12)CCCC3 | 23% | ? | -1% | -16% | -9% | 1% | 21* | ?
CC12CCC(=O)N1C(C(=O)Nc1cccc(S(=O)(=O)N3CCCCC3)c1)CS2 (stereo not given) | ? | 8% | 3% | 8% | 2% | nt | nt | nt
COc1ccc2c(c1)O/C(=C\c1ccccc1C)C2=O | 7% | -10% | ? | nt | 0% | 10% | nt | nt
COc1cccc(C(=O)Nc2cccc(C(=O)NC3=NN(c4c(Cl)cc(Cl)cc4Cl)C(=O)C3)c2)c1 | ? | 40µM* | ? | 5% | 22µM* | 14µM* | nt | 76*
CC(=O)OCC#CCSc1nnc(-c2cccc(Br)c2)o1 | ? | -20% | -1% | 3% | -26% | 4% | nt | nt
COc1ccc2[nH]c3nc(SCC(=O)NNC(=O)c4ccc(OC)c(OC)c4)nnc3c2c1 | 0% | ? | 4% | 5% | 3% | 15% | nt | nt
Cc1cccc(-n2c(C)cc(C(=O)C(=O)Nc3nncs3)c2C)c1 | 46% | 50µM* | 17% | 9% | -5% | -1% | ? | ?
Cc1ccc(S(=O)(=O)NN2C(=O)/C(=C/c3ccc(F)cc3)SC2=S)cc1 | 139% | ? | 3% | 5% | -11% | 4% | nt | nt
CCN(CC)S(=O)(=O)c1ccc(NC(=O)Cc2cccs2)cc1 | ? | 56µM* | -13% | -3% | -27% | 28µM* | nt | ?
NNc1nc(C(F)(F)F)nc2ccccc12 | 55% | -3% | -5% | 8% | 8% | 2% | nt | nt
COc1ccc(OC)c(/C=C2\S/C(=N/NC(=O)c3ccc4ccccc4c3)NC2=O)c1 | -4% | 20µM* | ? | 5% | -21% | 0% | ? | nt
Cc1cc(Br)ccc1NC(=O)CN1C(=O)c2cccnc2Sc2ccccc21 | 12% | nt | 11% | 5% | -7% | ? | nt | nt
CC(=O)c1cccc(-c2ccc3c(=O)[nH]c(Nc4ccccc4)cc3c2)c1 | ? | 20µM* | 1% | nt | ? | nt | nt | 76*
O=C(CCS(=O)(=O)c1ccc(Br)cc1)Nc1cc(F)ccc1F | -6% | ? | -2% | -13% | ? | 18µM* | 42* | nt
CNS(=O)(=O)c1cn(CC(=O)Nc2ccc(OC)c(Cl)c2)cc1S(=O)(=O)NC | -10% | -3% | -2% | 3% | 4% | 20% | nt | nt
COc1ccccc1Nc1cc2cc(Br)ccc2c(=O)[nH]1 | ? | 20µM* | 1% | nt | 79µM* | nt | nt | 67*
O=c1[nH]c(/C=C\c2ccc(O)c(O)c2)nc(O)c1[N+](=O)[O-] | ? | ? | ? | ? | ? | 25µM* | 17* | 76*
SMILES | Pol iota inh | Pol eta inh-1 | FEN1 inh | TDP1 inh | Pol kappa inh-1 | Pol beta inh | Pol kappa inh-2 | Pol eta inh-2
O=C(CSc1nc2ccccc2n1Cc1cccc(F)c1)NCc1ccccc1 | -9% | -20% | -10% | 6% | -4%[60.1 µM] | -9% | nt | nt
Cc1cc(C(=O)C(=O)Nc2nnc(C(C)C)s2)c(C)n1-c1ccccc1 | 11% | 40µM* | -8% | 9% | -4% | 12% | 21* | ?
O=C(/C=C/c1ccc(NC(=O)c2ccccc2-c2ccccc2C(=O)O)cc1)c1ccccc1 | ? | 11µM* | -2% | -7% | -25% | -25% | nt | 30*
O=C(O)/C=C/C(=O)c1ccc2c(c1)CCc1ccccc1-2 | 1.6µM* | 35µM* | ? | -3% | -15% | nt | nt | ?
Cc1ccc2nc(Cl)c(/C=N/Nc3ccc(C(=O)O)cc3)cc2c1 | -37% | 22µM* | 45µM* | nt | ? | -21% | nt | 27*
COc1ccc(C(CC(=O)N2CCOCC2)c2c(OC)cc(OC)c3c(-c4ccccc4)cc(=O)oc23)cc1 (stereo not given) | 71µM* | 40µM* | -17% | -4% | ? | 35µM* | nt | ?
COc1ccc(OC)c(/C=C2\Oc3cc(OCC(=O)N4CCC[C@H]4C(=O)O)ccc3C2=O)c1 | ? | -16% | ? | nt | -7% | -1% | nt | nt
